Records with an inconclusive call do not appear. Active and inactive are the calls of the source. Unless noted, calls come from the whole dose curve; as a rule, active = well fitted curve in the direction sought with a large enough effect in the repeat runs; inconclusive = weak or mixed curves; inactive = no such curve, though single readings can be large; an effect the other way counts as inactive or inconclusive.
Key:
[1] = qHTS assay for small molecule agonists of the p53 signaling pathway - cell viability (AID 651633; calls by dose curve; note: nearly all actives have a fitted effect of over 30% in size; note: potency is the fitted concentration of half-maximal effect)
Outline: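 p53RE-bla cells, seeded at 4,000 per well and rested 5 h at 37 C/5% CO2, received compounds in DMSO for 16 h at 37 C. CellTiter-Glo was then added, and luminescence was read after 30 min at room temperature to gauge cytotoxicity.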

[2] = qHTS assay for small molecules that induce genotoxicity in human embryonic kidney cells expressing luciferase-tagged ATAD5 - cell viability (AID 651634; calls by dose curve; note: nearly all actives have a fitted effect of over 25% in size)
Outline: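 HEK293T cells expressing luciferase-tagged ATAD5 were exposed to compound or DMSO for 15.5 hr at 37C, 5% CO2. Viability was then read as live-cell protease activity by CellTiter-Fluor fluorescence after 30 min at 37C.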

[3] = qHTS assay to test for compound auto fluorescence at 590 nm (red) in HepG2 cells (AID 720674)
Outline: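 Rose Bengal sodium served as the red fluorophore standard. HepG2 monolayers (overnight attachment, MEM with 10% FBS) were exposed to test compounds for 1 hr at 37 C and read at Ex 540/Em 590 nm.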

[4] = qHTS assay to test for compound auto fluorescence at 460 nm (blue) in HEK293 cells (AID 720678)
Outline: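 HEK293 cells (2,000/well, medium with 10% dialyzed FBS) attached 4-5 hr, then exposed to compound overnight at 37C, 5% CO2. Blue fluorescence read at 405/460 nm, with triamterene as reference fluorophore.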

[5] = qHTS assay to test for compound auto fluorescence at 590 nm (red) in HEK293 cells (AID 720679)
Outline: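 HEK293 cells (2,000/well, 10% dialyzed FBS) attached 4-5 hr, then dosed with compound or DMSO and incubated overnight at 37C, 5% CO2. Red fluorescence read at 540/590 nm, Rose Bengal sodium as reference fluorophore.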

[6] = qHTS assay to test for compound auto fluorescence at 460 nm (blue) in HEK293 cell free culture (AID 720681)
Outline: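 Test compounds were pinned into cell-free culture medium (DMEM with 10% FBS) and fluorescence was read directly at Ex/Em 405/460 nm. Signals were expressed as fluorescence equivalents of triamterene, with DMSO vehicle as control.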

[7] = qHTS assay to test for compound auto fluorescence at 535 nm (green) in HEK293 cell free culture (AID 720682)
Outline: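 Using fluorescein as calibrant, autofluorescence was quantified at 485/535 nm in cell-free DMEM containing 10% FBS after pintool addition of compound or vehicle.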

[8] = qHTS assay to test for compound auto fluorescence at 590 nm (red) in HEK293 cell free culture (AID 720683)
Outline: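 Tox21 10K library compounds were pinned into cell-free DMEM with 10% FBS and fluorescence was read at excitation 540 nm. Activity is expressed as Rose Bengal sodium equivalency.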

[9] = qHTS assay to test for compound auto fluorescence at 590 nm (red) in HepG2 cell free culture (AID 720684)
Outline: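 Red fluorescence (540 nm excitation, 590 nm emission) was measured after compound transfer into cell-free MEM supplemented with 10% FBS. Values are equivalencies against Rose Bengal sodium.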

[10] = qHTS assay to test for compound auto fluorescence at 460 nm (blue) in HepG2 cell free culture (AID 720685)
Outline: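 Compound (23 nL) or DMSO pinned into cell-free MEM with 10% FBS; blue fluorescence read at 405/460 nm excitation/emission, expressed as auto-fluorescence equivalency to triamterene.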

[11] = qHTS assay to test for compound auto fluorescence at 535 nm (green) in HepG2 cell free culture (AID 720686)
[12] = qHTS assay to identify small molecule antagonists of the glucocorticoid receptor (GR) signaling pathway - cell viability counter screen (AID 720693); note: nearly all actives have a fitted effect of over 55% in size; note: potency is the fitted concentration of half-maximal effect
[13] = qHTS assay to identify small molecule antagonists of the androgen receptor (AR) signaling pathway - cell viability counter screen (AID 743033; note: nearly all actives have a fitted effect of over 45% in size)
[14] = qHTS assay to identify small molecule antagonists of the androgen receptor (AR) signaling pathway using the MDA cell line - cell viability counter screen (AID 743041; note: nearly all actives have a fitted effect of over 45% in size)
Outline: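 MDA-kb2 AR-luc human breast carcinoma cells (MMTV-luciferase, AR/GR responsive) were treated with compounds plus R1881 agonist for 16 h at 37 °C. Viability was read as CellTiter-Fluor fluorescence in the same wells as the reporter assay.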

[15] = qHTS assay to identify small molecule antagonists of the estrogen receptor alpha (ER-alpha) signaling pathway - cell viability counter screen (AID 743074; calls by dose curve;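 note: HEK293 cells carrying ER-alpha-UAS-bla reporter stimulated with 17beta-estradiol; nearly all actives have a fitted effect of over 45% in size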)
Aromatase (Homo sapiens) = Aromatase (Homo sapiens) (UniProt P11511); assay: qHTS assay to identify aromatase inhibitors (AID 743083); note: nearly all actives have a fitted effect of over 55% in size; note: potency is the fitted concentration of half-maximal effect
Aromatase (Homo sapiens), sequence (P11511 whole entry, looked up): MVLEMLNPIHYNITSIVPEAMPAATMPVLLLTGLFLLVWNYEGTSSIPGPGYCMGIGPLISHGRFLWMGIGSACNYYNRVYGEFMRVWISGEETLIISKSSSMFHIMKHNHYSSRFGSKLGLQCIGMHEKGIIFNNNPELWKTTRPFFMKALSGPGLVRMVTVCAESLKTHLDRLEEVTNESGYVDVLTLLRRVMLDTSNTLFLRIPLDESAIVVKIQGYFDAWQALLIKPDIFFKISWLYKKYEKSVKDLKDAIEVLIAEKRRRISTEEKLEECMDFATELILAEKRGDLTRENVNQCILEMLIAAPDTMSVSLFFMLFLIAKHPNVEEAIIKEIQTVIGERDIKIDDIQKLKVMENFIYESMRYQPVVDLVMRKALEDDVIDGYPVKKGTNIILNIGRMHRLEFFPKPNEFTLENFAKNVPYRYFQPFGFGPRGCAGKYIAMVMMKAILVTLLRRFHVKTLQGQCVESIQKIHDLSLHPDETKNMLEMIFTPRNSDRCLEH

[16] = qHTS assay to identify aromatase inhibitors - cell viability counter screen (AID 743084);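 note: cells stimulated with testosterone during compound exposure; nearly all actives have a fitted effect of over 55% in size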
[17] = qHTS assay to identify small molecule that activate the aryl hydrocarbon receptor (AhR) signaling pathway - cell viability counter screen (AID 743086);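 note: HepG2 liver cells carrying the AhR DRE luciferase reporter; series mostly up to about 70 µM; nearly all actives have a fitted effect of over 45% in size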
Outline: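 HepG2-AhR-luc (HG2L7.5c1) cells, 4000/well, were preincubated 5 h at 37C, exposed to compound in qHTS format for 24 hr at 37C, then given CellTiter-Fluor for 30 min; viability was read as fluorescence in the reporter wells.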

[18] = qHTS assay to identify small molecule phospholipidosis (PLD) inducers (AID 1259344; active = well fitted curve in the direction sought with a large enough effect; an effect the other way counts as inactive or inconclusive)
Outline: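 HepG2 cells on collagen I, attached 4 h at 37 C, were co-treated with compound and LipidTOX Red dye for 24 h at 37 C, then fixed with paraformaldehyde plus Hoechst 33342 and imaged by high-content microscopy for phospholipid accumulation.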

[19] = qHTS assay to test for compound auto fluorescence at 460 nm (blue) in HepG2 cells (AID 720687)
Outline: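 Cells (2,000/well in MEM with 10% FBS) attached overnight at 37 C, then were exposed to compound or DMSO for 1 hr at 37 C, 5% CO2. Fluorescence read at Ex/Em 405/460 nm, expressed as triamterene-equivalent signal.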

Measured: Potency

O=C1Nc2ccc(Cl)cc2C(c2ccccc2Cl)=NC1O (stereo not given)
not listed: [19]
inactive: all other assays above

Cc1ccccc1-n1c(CF)nc2ccc(N)cc2c1=O
not listed: [3]
inactive: all other assays above

CNC(C)C(O)c1ccc(O)cc1 (stereo not given)
inactive: all assays above

CCCCNCC(O)c1ccc(O)cc1 (stereo not given)
not listed: [7] | Aromatase (Homo sapiens) | [16]
inactive: all other assays above

Cc1cccc(C(C)c2cnc[nH]2)c1C (stereo not given)
active: Aromatase (Homo sapiens) 29.8 µM
not listed: [3]
inactive: all other assays above

CN1C(=O)CC(=O)N(c2ccccc2)c2cc(Cl)ccc21
not listed: [7]
inactive: all other assays above

C[C@@H](Cc1ccccc1)N(C)C
not listed: [3]
inactive: all other assays above

CC(N)Cc1ccc(O)cc1 (stereo not given)
not listed: [3] | [7] | [13]
inactive: all other assays above

CNC1(c2ccccc2Cl)CCCCC1=O (stereo not given)
not listed: [3] | [7] | [19]
inactive: all other assays above

c1ccc2c(c1)Sc1ccccc1N2C[C@@H]1CN2CCC1CC2
inactive: all assays above

C[C@]12C=CC(=O)C=C1CC[C@@H]1[C@@H]2CC[C@]2(C)OC(=O)CC[C@@H]12
inactive: all assays above

C[C@@H]([C@H](O)c1ccccc1)N(C)C
inactive: all assays above

CC(C)C[C@H](CN)CC(=O)O
not listed: [3] | [13]
inactive: all other assays above

COC(=O)[C@@H]1[C@H]2CC[C@@H](C[C@H]1OC(=O)c1ccccc1)N2C
inactive: all assays above

CCCCCc1cc(O)c2c(c1)OC(C)(C)[C@@H]1CCC(C)=C[C@@H]21
active: [1] 23.7 µM | [12] 23.9 µM
not listed: [9] | Aromatase (Homo sapiens) | [19]
inactive: all other assays above

c1ccc(C2(N3CCCC3)CCCCC2)cc1
active: [1] 26.6 µM | [12] 26.8 µM
not listed: [2] | [14]
inactive: all other assays above

CCNCC(O)c1cccc(O)c1 (stereo not given)
inactive: all assays above

CN(C)CCCCCCN(C)C (tested in a mixture with another compound)
not listed: [9] | [15]
inactive: all other assays above

NCC(O)c1cccc(O)c1 (stereo not given)
inactive: all assays above

CN1c2ccccc2C(NCCCCCCC(=O)O)c2ccc(Cl)cc2S1(=O)=O (stereo not given)
not listed: [9] | [19]
inactive: all other assays above

COC([CH2][Hg])CNC(=O)c1ccccc1OCC(=O)O (stereo not given)
not listed: [2]
inactive: all other assays above

CC1(C)[C@H](C=C(Cl)Cl)[C@H]1C(=O)OCc1c(F)c(F)cc(F)c1F
inactive: all assays above

CCCC(C)C1(CC)C(=O)NC(=O)NC1=O (stereo not given)
not listed: [1]
inactive: all other assays above

NCC[C@H](O)C(=O)N[C@@H]1C[C@H](N)[C@@H](O[C@H]2O[C@H](CN)[C@@H](O)[C@H](O)[C@H]2N)[C@H](O[C@@H]2O[C@H](CO)[C@@H](O)[C@H]2O)[C@H]1O
not listed: [19]
inactive: all other assays above

OC[C@@H](O)[C@H]1O[C@@H]2O[C@@H](C(Cl)(Cl)Cl)O[C@@H]2[C@H]1O
not listed: [1]
inactive: all other assays above

COc1ccc(OC)c([C@@H](O)[C@H](C)N)c1
inactive: all assays above

CNC(=O)Oc1ccccc1C(=O)Nc1ccccc1
not listed: [3]
inactive: all other assays above

Source: PubChem BioAssay (Tox21)
